Assay outcomes: PubChem, several laboratories
ERb coact inh = ER-beta (human) coactivator binding inhibition | TR-FRET ER-beta LBD / SRC1-Cy5 peptide binding; receptor agonist-loaded with 1 µM estradiol | inhibition, % at 25.6 µM | 86,000 tested, 1.3% active;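 active = compounds whose percent inhibition of the receptor-coactivator binding signal exceeds about 50% in the single-dose screen, limit read from the data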;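 also: 0% = receptor plus peptide wells without compound and 100% = peptide-only wells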
Target sequence (Q92731 whole entry, looked up, the tested form may be a part): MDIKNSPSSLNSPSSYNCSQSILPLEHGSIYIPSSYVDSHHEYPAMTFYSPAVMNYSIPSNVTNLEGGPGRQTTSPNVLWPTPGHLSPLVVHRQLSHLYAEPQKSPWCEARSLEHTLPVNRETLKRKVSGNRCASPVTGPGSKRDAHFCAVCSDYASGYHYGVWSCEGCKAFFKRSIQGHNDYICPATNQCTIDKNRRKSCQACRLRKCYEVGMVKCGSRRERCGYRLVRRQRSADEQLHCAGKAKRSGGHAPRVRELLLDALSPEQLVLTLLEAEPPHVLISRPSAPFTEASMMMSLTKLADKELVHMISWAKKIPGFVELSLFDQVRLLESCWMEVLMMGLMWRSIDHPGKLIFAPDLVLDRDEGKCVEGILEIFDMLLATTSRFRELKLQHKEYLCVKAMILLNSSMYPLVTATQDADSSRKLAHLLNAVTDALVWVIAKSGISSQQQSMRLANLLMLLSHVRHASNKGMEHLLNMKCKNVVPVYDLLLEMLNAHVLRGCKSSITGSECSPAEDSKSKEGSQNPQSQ
DAT uptake mod = modulates human dopamine transporter uptake under cocaine | Q01959 | B-score at 10 µM | 110,000 tested, 1.3% active | LLC-PK1 hDAT cells, [14C]-dopamine uptake with cocaine IC80; actives deviate in either direction;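 active = Z score or B-score, a plate-position-corrected score, falls beyond the plate's 99.7% confidence bounds, in either direction; inactive = both scores lie inside the 99.7% bounds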;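 also: scored against the spread of the other compound wells on the same plate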
MT1-MMP txn act = activates MT1-MMP transcription; HT1080 MT1-MMP promoter luciferase reporter, luminescence, overnight; active compounds read high; activation factor at 10 µM; 86,000 tested, 0.16% active; AID 750;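 active = activation factor of at least 2 for MT1-MMP transcription at 10 µM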
ERa coact inh = ER-alpha (human) coactivator binding inhibition; P03372; TR-FRET ER-alpha LBD / SRC-1 peptide, estradiol-bound; inhibition, % at 25.6 µM; 86,000 tested, 1.7% active; AID 629; in the data active = inhibition above about 50%;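 also: 0% = receptor plus peptide control and 100% = peptide only without receptor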
ERa coact pot = ER-alpha (human) coactivator binding potentiation; TR-FRET ERalpha-LBD/SRC-Cy5 coactivator binding, 2 h; 100 = basal binding, no effect; coactivator binding (% of control), % at 25.6 µM; 86,000 tested, 1.3% active; in the data active = activity above about 200%;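 also: binding measured in presence of low estradiol as agonist stimulus; 0% = peptide alone without receptor and 100% = receptor with peptide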
* hit, by the source's call; [ ] = another dose, or the depositor's remark. Compounds with a hit are over-represented: about 3.8% of the library has one in this group of screens.

O=C(NCCO)c1ccc2nc(-c3ccco3)c(-c3ccco3)nc2c1 was read as ERb coact inh 87*[fluorescence artefact?], DAT uptake mod -0.68, MT1-MMP txn act 1.1, ERa coact inh 64* and ERa coact pot 16.
For COc1ccc(N(CC(=O)NCc2ccco2)S(=O)(=O)c2ccc(OC)c(OC)c2)cc1 the results were ERb coact inh 54*[fluorescence artefact?], DAT uptake mod 1, MT1-MMP txn act 1.2, ERa coact inh 2 and ERa coact pot 94.
`Cc1cc(C(=O)Nc2sc3c(c2C#N)CCC3)no1` gave ERb coact inh 64*, DAT uptake mod -0.041, MT1-MMP txn act 1.2, ERa coact inh 53*[fluorescence artefact?] and ERa coact pot 40.
For Cc1ccc(S(=O)(=O)N2CCCN(S(=O)(=O)c3ccc4c(c3)OCCO4)CC2)cc1 the results were ERb coact inh -11, DAT uptake mod 1.4, MT1-MMP txn act 1.2, ERa coact inh -10 and ERa coact pot 112.
Screening Cc1cc(C)cc(NC(=O)N2CCC(c3nc4ccccc4o3)CC2)c1 returned ERb coact inh -2, DAT uptake mod 0.34, MT1-MMP txn act 1.1, ERa coact inh 3 and ERa coact pot 680*[fluorescence artefact?].
`O=C(NCc1ccco1)C1Cc2ccccc2CN1S(=O)(=O)c1ccccc1F` (stereo not drawn) gave ERb coact inh 40, MT1-MMP txn act 1.3, ERa coact inh 49 and ERa coact pot 202*[fluorescence artefact?].
For O=C(Nc1cccc(F)c1)N1CCN(C/C=C/c2ccccc2)CC1 the results were ERb coact inh 2, DAT uptake mod 2.2*, MT1-MMP txn act 1.2, ERa coact inh 7 and ERa coact pot 95.
COC(=O)C1(Cc2ccccc2)C=C2C(=C(C(C)C)C(=O)C2C)CN1 (stereo not drawn) was read as MT1-MMP txn act 2.1*.
For Clc1ccc(-c2nnc3sc(-c4ccc(Br)o4)nn23)c(Cl)c1 the results were MT1-MMP txn act 0.9.
For C=CCn1c(N)cc(=O)nc1SC(C)C(=O)Nc1cccc2ccccc12 (stereo not drawn) the results were ERb coact inh -23, DAT uptake mod -0.24, MT1-MMP txn act 1.3, ERa coact inh -21 and ERa coact pot 102.
Screening COC(=O)Nc1c(-c2ccccc2)nc2ccc(C)cn12 returned ERb coact inh 83*, DAT uptake mod 0.44, MT1-MMP txn act 1.1, ERa coact inh 3 and ERa coact pot 101.
`CCN(CC)c1nc(C)nc2c1cnn2CCc1ccccc1` gave DAT uptake mod 1.
Screening COCCNC(=O)c1ccc2c(=O)n(CCOC)c(=O)[nH]c2c1 returned DAT uptake mod -9* and MT1-MMP txn act 1.1.
For COC(=O)c1ccc(CSc2nc3c(cnn3-c3ccccc3)c(=O)[nH]2)o1 the results were ERb coact inh -18, DAT uptake mod -2.2, MT1-MMP txn act 1, ERa coact inh -38 and ERa coact pot 258*[fluorescence artefact?].
`COC(=O)c1ccc(C(/C=C/[C@@H](C)C(=O)N(C)Cc2ccccc2)NC(=O)OCc2ccccc2)cc1` (stereo partly drawn) gave MT1-MMP txn act 1.2.
CCOC(=O)c1c(NC(=O)CSc2nc3c(c(=O)n(C)c(=O)n3C)n2CC)sc(C)c1C was read as ERb coact inh 7, MT1-MMP txn act 1.1, ERa coact inh 11 and ERa coact pot 133.
For Cc1ccc(C(=O)NNC(=O)c2ccc(SCC3CCCO3)c([N+](=O)[O-])c2)cc1 (stereo not drawn) the results were ERb coact inh 3, DAT uptake mod -0.99, MT1-MMP txn act 1.1, ERa coact inh 0 and ERa coact pot 100.
`CCC1=C2CC[C@H]3C(=O)N(c4ccccc4)C(=O)[C@H]3[C@H]2[C@@]2(Cc3ccccc3)C(=NCCc3c[nH]c4ccccc34)OC(=O)N2C1=O` gave MT1-MMP txn act 1.2.
CCCC1(C(=O)OC)C=C2C(=C(C(C)C)C(=O)C2C)CN1 (stereo not drawn) was read as MT1-MMP txn act 1.1.
C[C@]12CC[C@@H]3c4ccc(OC(=O)c5ccccc5)cc4CC[C@H]3[C@@H]1CC[C@@H]2O was read as ERb coact inh -1, DAT uptake mod -0.65, MT1-MMP txn act 1.4, ERa coact inh -7 and ERa coact pot 298*.
`COc1cccc(C(c2sc3nc(C)nn3c2O)N2CCN(c3ccccc3F)CC2)c1` (stereo not drawn) gave ERb coact inh -8, DAT uptake mod 2.7*, MT1-MMP txn act 1.2, ERa coact inh -11 and ERa coact pot 114.
Cc1onc(-c2ccccc2Cl)c1C(=O)NCc1ccccn1 was read as ERb coact inh -1, DAT uptake mod -0.63, MT1-MMP txn act 1, ERa coact inh -5 and ERa coact pot 112.
`Cc1ccnc(NS(=O)(=O)c2ccc(NC(=O)Cc3cccs3)cc2)n1` gave ERb coact inh 62*, DAT uptake mod -1, MT1-MMP txn act 1.3, ERa coact inh 67* and ERa coact pot 49.
For CCC(=O)N=c1sc2c(C)cc(C)cc2n1CC(=O)OC the results were ERb coact inh -11, DAT uptake mod -0.34, MT1-MMP txn act 1, ERa coact inh 2 and ERa coact pot 128.
Screening COc1ccc(S(=O)(=O)NCCC(C)C)cc1C returned ERb coact inh -10, DAT uptake mod -0.015, MT1-MMP txn act 0.9, ERa coact inh -9 and ERa coact pot 92.
For O=C(O)c1cccc(-n2cccc2/C=N/O)c1 the results were ERb coact inh 77*[fluorescence artefact?], DAT uptake mod 1.1, MT1-MMP txn act 1.4, ERa coact inh 76*[fluorescence artefact?] and ERa coact pot 46.
CCOC(=O)c1oc2ccccc2c1NC(=O)c1ccc(Cl)s1 was read as ERb coact inh 11, DAT uptake mod -2.4*, ERa coact inh -5 and ERa coact pot 138.
`COc1ccc(C2c3c(oc4ccccc4c3=O)C(=O)N2c2ccccn2)cc1` (stereo not drawn) gave ERb coact inh 6, DAT uptake mod -0.45, MT1-MMP txn act 1.2, ERa coact inh 6 and ERa coact pot 218*.
CCC1=C2CC[C@H]3C(=O)N(CC(=O)OC)C(=O)[C@H]3[C@H]2[C@@]2(C)C(=O)N(CC3CC3)C(=O)N2C1=O was read as MT1-MMP txn act 1.2.
For COc1ccc(N2CSC3=C(C#N)C(c4cc(OC)ccc4OC)CC(=O)N3C2)c(OC)c1 (stereo not drawn) the results were ERb coact inh 15, DAT uptake mod -0.0016, ERa coact inh -9 and ERa coact pot 84.
`Cc1ccccc1-n1cnc2cc(NCc3cccs3)ccc21` gave ERb coact inh -5, DAT uptake mod -1.2, MT1-MMP txn act 1.3, ERa coact inh 14 and ERa coact pot 80.
`CSc1nc(NCc2ccco2)c2sc3nc(C(C)C)c4c(c3c2n1)CC(C)(C)OC4` gave DAT uptake mod -0.11.
`CCOc1ccccc1N1CSC2=C(C#N)C(c3c(OC)ccc4ccccc34)CC(=O)N2C1` (stereo not drawn) gave ERb coact inh 17, DAT uptake mod 0.11, MT1-MMP txn act 1, ERa coact inh -2 and ERa coact pot 376*.
C=CCSc1nc2c(cc1C#N)CCC2 was read as ERb coact inh -9, DAT uptake mod 0.74, MT1-MMP txn act 1.2, ERa coact inh 10 and ERa coact pot 115.
